# Source: the supplement of paper PMC8728848
# Only a selection was taken, and the strongest signals are over-represented in it overall.
# Columns and labels:
# Experiment in all cases: glycan array binding signal (z-score within array); higher = stronger binding
# Details in all cases: glycan notation: IUPAC condensed, linker removed
# [1] = molecular target: Fuc(a1-2)Gal(b1-3)GalNAc(a1-3)[Fuc(a1-2)]Gal(b1-4)GlcNAc
# Summary of the method: (§1)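 Negative Z-scores can be read as non-binding. The Z-score is calculated within each array and then averaged across arrays of one protein sequence at different concentrations or buffers and across linkers. Arrays, 3228 in all, were curated from the Consortium for Functional Glycomics database and kept only where the protein sequence was available.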
# [2] = molecular target: Fuc(a1-2)Gal(b1-3)GlcNAc(b1-3)[Fuc(a1-2)Gal(b1-3)GlcNAc(b1-6)]GalNAc
# Summary of the method: as §1
# [3] = molecular target: Fuc(a1-2)Gal(b1-4)[Fuc(a1-3)]GlcNAc(b1-3)Gal(b1-4)[Fuc(a1-3)]GlcNAc(b1-3)Gal(b1-4)[Fuc(a1-3)]GlcNAc
# Summary of the method: as §1
# [4] = molecular target: Fuc(a1-2)Gal(b1-4)[Fuc(a1-3)]GlcNAc(b1-3)[Neu5Ac(a2-6)Gal(b1-4)GlcNAc(b1-6)]Gal(b1-4)Glc
# Summary of the method: as §1
# [5] = molecular target: Fuc(a1-2)Gal6S(b1-4)Glc
# Summary of the method: as §1
# [6] = molecular target: Fuc(a1-2)[Gal(a1-3)]Gal(b1-3)GalNAc
# Summary of the method: as §1
# [7] = molecular target: Fuc(a1-2)[Gal(a1-3)]Gal(b1-3)GlcNAc(b1-2)Man(a1-3)[Fuc(a1-2)[Gal(a1-3)]Gal(b1-3)GlcNAc(b1-2)Man(a1-6)]Man(b1-4)GlcNAc(b1-4)GlcNAc
# Summary of the method: as §1
# [8] = molecular target: Fuc(a1-2)[Gal(a1-3)]Gal(b1-4)GlcNAc(b1-3)[Fuc(a1-2)[Gal(a1-3)]Gal(b1-4)GlcNAc(b1-6)]GalNAc
# Summary of the method: as §1
# [9] = molecular target: Fuc(a1-2)[Gal(a1-3)]Gal(b1-4)[Fuc(a1-3)]GlcNAc(b1-3)GalNAc
# Summary of the method: as §1
# [10] = molecular target: Fuc(a1-2)[GalNAc(a1-3)]Gal(b1-3)GlcNAc
# Summary of the method: as §1
# [11] = molecular target: Fuc(a1-3)[Gal(b1-4)]GlcNAc(b1-2)Man
# Summary of the method: as §1
# [12] = molecular target: Fuc(a1-3)[Gal(b1-4)]GlcNAc(b1-6)GalNAc
# Summary of the method: as §1
# [13] = molecular target: Fuc(a1-3)[GalNAc(b1-4)]GlcNAc
# Summary of the method: as §1
# [14] = molecular target: Gal(a1-3)Gal(b1-4)GlcNAc(b1-3)GalNAc
# Summary of the method: as §1
# [15] = molecular target: Gal(a1-3)[Gal(a1-4)]Gal(b1-4)GlcNAc
# Summary of the method: as §1
# [16] = molecular target: Gal(b1-3)GalNAc(a1-3)[Fuc(a1-2)]Gal(b1-4)GlcNAc
# Summary of the method: as §1
# [17] = molecular target: Gal(b1-3)GlcNAc(b1-2)[Gal(b1-3)GlcNAc(b1-6)]Man(a1-6)[Gal(b1-3)GlcNAc(b1-2)Man(a1-3)]Man(b1-4)GlcNAc(b1-4)GlcNAc
# Summary of the method: as §1
# [18] = molecular target: Gal(b1-3)GlcNAc(b1-6)GalNAc
# Summary of the method: as §1
# [19] = molecular target: Gal(b1-3)[Fuc(a1-4)]GlcNAc(b1-6)GalNAc
# Summary of the method: as §1
# [20] = molecular target: Gal(b1-4)GalNAc(a1-3)[Fuc(a1-2)]Gal(b1-4)GlcNAc
# Summary of the method: as §1
# [21] = molecular target: Gal(b1-4)GlcNAc(b1-2)Man(a1-6)Man(b1-4)GlcNAc(b1-4)GlcNAc
# Summary of the method: as §1
# [22] = molecular target: Gal(b1-4)GlcNAc(b1-3)Gal(b1-4)GlcNAc(b1-2)Man(a1-3)[Gal(b1-4)GlcNAc(b1-3)Gal(b1-4)GlcNAc(b1-2)Man(a1-6)]Man(b1-4)GlcNAc(b1-4)GlcNAc
# Summary of the method: as §1
# [23] = molecular target: Gal(b1-4)GlcNAc(b1-3)Gal(b1-4)GlcNAc(b1-2)[Gal(b1-4)GlcNAc(b1-3)Gal(b1-4)GlcNAc(b1-6)]Man(a1-6)[Gal(b1-4)GlcNAc(b1-3)Gal(b1-4)GlcNAc(b1-2)Man(a1-3)]Man(b1-4)GlcNAc(b1-4)GlcNAc
# Summary of the method: as §1
# [24] = molecular target: Gal(b1-4)GlcNAc(b1-3)Gal(b1-4)GlcNAc(b1-2)[Gal(b1-4)GlcNAc(b1-3)Gal(b1-4)GlcNAc(b1-6)]Man(a1-6)[Gal(b1-4)GlcNAc(b1-3)Gal(b1-4)GlcNAc(b1-2)Man(a1-3)]Man(b1-4)GlcNAc(b1-4)[Fuc(a1-6)]GlcNAc
# Summary of the method: as §1
# [25] = molecular target: Gal(b1-4)GlcNAc(b1-3)Gal(b1-4)GlcNAc(b1-3)Gal(b1-4)GlcNAc(b1-3)Gal(b1-4)GlcNAc(b1-2)[Gal(b1-4)GlcNAc(b1-3)Gal(b1-4)GlcNAc(b1-3)Gal(b1-4)GlcNAc(b1-3)Gal(b1-4)GlcNAc(b1-6)]Man(a1-6)[Gal(b1-4)GlcNAc(b1-3)Gal(b1-4)GlcNAc(b1-3)Gal(b1-4)GlcNAc(b1-3)Gal(b1-4)GlcNAc(b1-2)Man(a1-3)]Man(b1-4)GlcNAc(b1-4)[Fuc(a1-6)]GlcNAc
# Summary of the method: as §1
# [26] = molecular target: Gal(b1-4)GlcNAc(b1-3)Gal(b1-4)GlcNAc(b1-3)Gal(b1-4)GlcNAc(b1-3)Gal(b1-4)GlcNAc(b1-3)Gal(b1-4)GlcNAc(b1-2)[Gal(b1-4)GlcNAc(b1-3)Gal(b1-4)GlcNAc(b1-3)Gal(b1-4)GlcNAc(b1-3)Gal(b1-4)GlcNAc(b1-3)Gal(b1-4)GlcNAc(b1-6)]Man(a1-6)[Gal(b1-4)GlcNAc(b1-3)Gal(b1-4)GlcNAc(b1-3)Gal(b1-4)GlcNAc(b1-3)Gal(b1-4)GlcNAc(b1-3)Gal(b1-4)GlcNAc(b1-2)Man(a1-3)]Man(b1-4)GlcNAc(b1-4)[Fuc(a1-6)]GlcNAc
# Summary of the method: as §1
# [27] = molecular target: Gal(b1-4)GlcNAc(b1-6)Gal(b1-4)GlcNAc
# Summary of the method: as §1
# [28] = molecular target: Gal3S(b1-3)GlcNAc
# Summary of the method: as §1
# [29] = molecular target: Gal3S4S(b1-4)GlcNAc
# Summary of the method: as §1
binder,measurement,setting,value
PX9961C-bth-497-22-497 (Bacteroides thetaiotaomicron) (protein) DWLDLNTTSSVETGQAIVTLDDAQIALNGIYRLASGHSYYGDNYWYYGDCRAADVQARITKGDGKRVSPYYEYNVLASDNLNIVLPWNTVYKVIRQTNNLIQKIESGSIQSSDTKELNRIKSEALVMRGLSLFNLTRLFGMPYTNDKGASLGVPIETSPSDPTHKPSRSTVAQCYEQVVSDMSNALSGLRQETSNGYINYWAAQALLSRVYLNMGEYQKAYDAATDVIKNNGGRYQLYSYEEYPNVWGQDFQSESLFELYITLSEPSGGTGGEGAPMVYANEATVDWNNLILSEDFLNLLNEDPKDVRHCLTKESVIENNTGLPAAAMHEKVYLAKFPGKTGDDPKTNNICIIRLSEVYLNAAEAGLKKGTDIEEAQGYLNDIISRRTTDTSQQVSTETFTLDRILKERRKELVGEGEVFYDYLRNGLAIERKGSWHLETLKASNAQKIEATDLRIALPIPQSEIDANPNIQQNPR,glycan array binding signal (z-score),[1],-0.6
same,glycan array binding signal (z-score),[2],0.12
same,glycan array binding signal (z-score),[3],-0.517
same,glycan array binding signal (z-score),[4],-0.648
same,glycan array binding signal (z-score),[5],-0.078
same,glycan array binding signal (z-score),[6],-0.3
same,glycan array binding signal (z-score),[7],1.08
same,glycan array binding signal (z-score),[8],-0.459
same,glycan array binding signal (z-score),[9],-0.284
same,glycan array binding signal (z-score),[10],-0.776
same,glycan array binding signal (z-score),[11],1.56
same,glycan array binding signal (z-score),[12],0.511
same,glycan array binding signal (z-score),[13],0.598
same,glycan array binding signal (z-score),[14],-0.646
same,glycan array binding signal (z-score),[15],2.48
same,glycan array binding signal (z-score),[16],-0.307
same,glycan array binding signal (z-score),[17],14.1
same,glycan array binding signal (z-score),[18],-0.427
same,glycan array binding signal (z-score),[19],-0.101
same,glycan array binding signal (z-score),[20],-0.203
same,glycan array binding signal (z-score),[21],-0.302
same,glycan array binding signal (z-score),[22],1.26
same,glycan array binding signal (z-score),[23],2.36
same,glycan array binding signal (z-score),[24],2.08
same,glycan array binding signal (z-score),[25],-0.171
same,glycan array binding signal (z-score),[26],7.33
same,glycan array binding signal (z-score),[27],-0.211
same,glycan array binding signal (z-score),[28],-0.219
same,glycan array binding signal (z-score),[29],0.105
